High-throughput results: PubChem BioAssay, several laboratories
The list is not random: actives were taken first. Their share in the collection is about 2%.
S1P4 antagonist – human S1P4 receptor antagonism; O95977; AID 1510; S1P4-expressing cells, antagonist mode, reporter read-out; inhibition, % at 4.98 µM; 220,000 tested, 0.26% active; in the data active = inhibition above about 29%;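 also: 0% = wells stimulated with agonist and 100% = vehicle wells without agonist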
Target sequence (O95977 whole entry, looked up): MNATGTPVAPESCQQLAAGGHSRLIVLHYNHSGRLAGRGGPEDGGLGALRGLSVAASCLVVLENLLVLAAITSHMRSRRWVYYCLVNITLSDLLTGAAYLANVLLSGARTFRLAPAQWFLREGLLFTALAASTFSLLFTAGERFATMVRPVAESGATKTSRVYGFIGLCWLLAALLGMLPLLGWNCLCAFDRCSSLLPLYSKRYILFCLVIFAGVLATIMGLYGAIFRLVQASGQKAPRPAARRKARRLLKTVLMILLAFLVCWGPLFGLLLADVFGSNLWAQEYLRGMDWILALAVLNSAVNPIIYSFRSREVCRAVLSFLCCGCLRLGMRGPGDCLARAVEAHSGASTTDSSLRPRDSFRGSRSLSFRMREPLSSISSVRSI
S1P4 agonist – human S1P4 receptor agonism; O95977; S1P4-expressing cell line, agonist reporter assay; activation, % at 4.98 µM; 220,000 tested, 0.35% active; AID 1509; in the data active = activation above about 11%;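 also: 0% = DMSO vehicle and 100% = reference agonist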
EP2 antag – EP2 receptor (human) inhibition; AID 1422; 260,000 tested, 0.52% active; P43116; C6 glioma cells expressing human EP2, cAMP TR-FRET; cells stimulated with saturating PGE2; inhibition, % at 25 µM;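 active = percent inhibition above 40 after rounding to a whole number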;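 also: rat C6 glioma host cells with rolipram phosphodiesterase inhibitor present; the protocol text gives 20 µM as final concentration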
EP2 modulator – modulators of human EP2 prostaglandin E2 receptor | P43116 | EP2-expressing cells, cAMP HTRF FRET, PGE2 co-stimulation | induction, % at 25 µM | 260,000 tested, 0.83% active | AID 940;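 active = compounds whose cAMP rise, as percent of the full-agonist control response, exceeds 60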;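 also: rat C6 glioma line stably carrying human EP2 under a CMV promoter; the protocol text gives 20 µM as final concentration; 100% = response of wells given 1 µM PGE2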
S1P3 antagonist – blocks the human S1P3 receptor | Q99500 | CHO S1P3 NFAT-BLA reporter, FRET fluorescence, antagonist mode | inhibition, % at 4.98 µM | 170,000 tested, 0.27% active;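 active = inhibition above the plate cutoff, the mean inhibition of test wells on that plate plus 3 SD, cut at about 28% in these data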;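 also: cells challenged with S1P at its EC80 of 0.8 µM; blue over green emission ratio from cleaved BLA substrate after 4 h stimulation; 0% = S1P-stimulated wells and 100% = unstimulated DMSO-only wells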
An asterisk follows results filed as active; nt = no result shown; ! = a repeat was not active.

SMILES	S1P4 antagonist	S1P4 agonist	EP2 antag	EP2 modulator	S1P3 antagonist
N#Cc1c(SCC(=O)O)nc(-c2ccccc2)c2c1CCCC2	8	2	45*	43	nt
NC1=N[C@@H](c2ccc(Cl)cc2)N(c2ccc(S(N)(=O)=O)cc2)C(N)=N1	nt	nt	47*	0	nt
CCCCC[C@H](O)/C=C/[C@@H]1[C@@H](C/C=C\CCCC(=O)O)[C@@H](O)C[C@H]1O	-33	1	10	102*	-16
CN(C)CCC[C@@H]1c2ccccc2Oc2ccc(C(F)(F)F)cc21	nt	nt	58*	-32	nt
CS(=O)(=O)N1CCc2cc(C(=O)Nc3ccc(F)cc3)ccc21	nt	nt	17	-82	nt
Cn1c(SCC(=O)N2CCCc3ccccc32)nnc1-c1ccncc1	nt	nt	2	-24	nt
CC(CN1CCc2nc(N3CCCC3)[nH]c(=O)c2C1)c1ccccc1 (centres undefined)	nt	nt	4	-34	nt
O=C1OCCC/C1=C\c1ccc2c(c1)OCO2	-13	0	6	82*	-4
Oc1c(Br)cc(Br)cc1CN(Cc1cc(Br)cc(Br)c1O)C1CCCCC1	nt	nt	40*	-26	nt
O=C(N/C=N/OCc1ccc(Cl)cc1Cl)NOCc1ncc(C(F)(F)F)cc1Cl	-13	1	5	61*	nt
CC(C)=CCc1c(O)cc(O)c2c(=O)c3c(CC=C(C)C)c(O)ccc3oc12	nt	nt	42*	nt	nt
CCN1/C(=C\c2ccc3cc(C)ccc3[n+]2CC)Sc2cc(C)c(C)cc21	0	0	61*	-37	20
CCCCC(=O)Nc1cccc2c1C(=O)N(c1ccccc1)C2=O	-3	0	12	32	-44
N#Cc1cn(-c2ccccc2)nc1C(=O)c1ccccc1	18	1	15	62*	nt
Cc1ccccc1NC(=O)CSc1nnc2c(C)cc3ccc(C)c(C)c3n12	nt	nt	11	-39	nt
COc1ccc(OC)c2[nH]c(C(=O)N3CCC(C(=O)c4nccs4)CC3)cc12	nt	nt	nt	-28	nt
CCC(Sc1nnc(-c2ccncc2)n1C)C(=O)Nc1ccc(Br)cc1 (centres undefined)	nt	nt	15	9	nt
CC(C)(C)c1ccccc1NC(=O)CSc1nc(-c2ccco2)cc(C(F)(F)F)n1	nt	nt	3	-40	nt
Cc1cc(C)c(S(=O)(=O)c2ccccc2C)c(SCC(C)C)n1	-3	2	18	48	nt
Cc1cc(N/N=C/c2ccc(O)c(C)c2O)nc(-c2ccccc2O)n1	14	-3	91*	-7	-7
CSc1nc2sc3c(c2c2nnnn12)CCCC3	-4	1	66*	14	nt
COc1ccc(NC(=O)/C(Cl)=C(/Cl)S(=O)Cc2ccc(Cl)cc2)cn1 (centres undefined)	52*	4	16	-71	44*
CC(=O)c1sc(NC(=O)C2(F)C(F)(F)C(F)(F)C(F)(F)C(F)(F)C2(F)F)nc1C	-2	0	-3	-3	76*
CC[C@H](Cn1ncc2ccccc2c1=O)NC(=O)C1(c2cccc(F)c2)CCCC1	nt	nt	nt	0	nt
Cc1cc2cc(CN(Cc3cccnc3)C(=S)NC3CCCCC3)c(=O)[nH]c2cc1C	nt	nt	9	20	nt
SMILES	S1P4 antagonist	S1P4 agonist	EP2 antag	EP2 modulator	S1P3 antagonist
CC(C)(C)c1nc(NCCN2CCOCC2)c2nnn(Cc3ccccc3)c2n1	nt	nt	10	19	nt
O=C(Nc1ccc(NC(=O)c2ccccn2)cn1)c1cccc(Cl)c1	nt	nt	13	-58	nt
COc1ccc(CN2CCC(CNC(=O)c3cnc(C)cn3)CC2)cc1	nt	nt	nt	-27	nt
CCSc1cnn(-c2ccccc2)c(=O)c1SCC	-3	-1	136*	3	nt
COc1ccc(C(=O)N(Cc2cc3cccc(C)c3n3nnnc23)C2CCCC2)cc1OC	nt	nt	9	9	nt
CCC(=O)N(CCCN(C)C)c1nc(-c2cc(OC)ccc2OC)cs1	3	0	3	-9	-28
CCOC(=O)c1c(-c2ccccc2)csc1NC(=O)C1CCCO1 (centres undefined)	-8	3	8	64*!	nt
Cc1ccc(S(=O)(=O)/N=C2/C=C(Sc3ncn[nH]3)C(=O)c3ccccc32)cc1	-7	6	126*	-70	-15
N=C(N)SCCc1ccccn1	nt	nt	44*!	7	nt
Nc1ncnc2c1ncn2[C@@H]1O[C@H](CO)[C@H](O)C1O (some centres undefined)	nt	nt	8	13	nt
c1ccc2c(CN3CCN(Cc4c[nH]c5ccccc45)CC3)c[nH]c2c1	nt	nt	62*	-21	nt
COc1ccccc1N1C(=O)C=C(Sc2nc(C)cc(C)n2)C1=O	-6	0	42*	-61	-2
O=c1c2oc3ccccc3c2[nH]c(=S)n1-c1ccc(F)cc1	-5	3	15	65*	-1
CCn1c(N)c(C(=O)NCc2cccnc2)sc1=S	-28	1	11	22	54*
